In PubChem BioAssay (NCI):
Where “and” joins values, the source holds several entries; their conditions need not be identical. Equal entries are not always repeated. This is part of a sample that, as a whole, favours compounds with a hit. Of some 79,000 tested, about 15% had one in any assay. No stated cut-off is given here; in the data, active means growth inhibition above about 70%; inactive means the rest.

How the values were obtained:
[1] = NCI Yeast Anticancer Drug Screen. Data for the rad50 strain (AID 155);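 further: 0% = growth of vehicle-only cultures of the same strain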; conditions: S. cerevisiae rad50 strain growth inhibition, hits give high values; at 50.0 µM unless noted
Method in brief: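 DNA repair mutant yeast, compound exposure, growth read-out; inhibition is taken relative to vehicle.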

[2] = NCI Yeast Anticancer Drug Screen. Data for the mec2-1 strain (AID 157); conditions: S. cerevisiae mec2-1 strain, hits give high values; at 50.0 µM unless noted
Method in brief: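 Vehicle-treated cultures served as reference for growth inhibition of compound-exposed mec2-1 yeast.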

[3] = NCI Yeast Anticancer Drug Screen. Data for the sgs1 mgt1 strain (AID 161);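 further: 0% = growth of cultures given vehicle only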; conditions: S. cerevisiae sgs1 mgt1 strain, hits give high values; at 50.0 µM unless noted
Method in brief: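 Read-out: growth inhibition vs vehicle controls. Cells: mutant yeast strain deficient in DNA damage repair.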

[4] = NCI Yeast Anticancer Drug Screen. Data for the cln2 rad14 strain (AID 165);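 further: 0% = growth equal to vehicle treated cultures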; conditions: S. cerevisiae cln2 rad14 strain, hits give high values; at 50.0 µM unless noted
Method in brief: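 Each compound was tested on cln2 rad14 yeast. Inhibition of growth was calculated against vehicle-exposed controls.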

[5] = NCI Yeast Anticancer Drug Screen. Data for the bub3 strain (AID 167); conditions: S. cerevisiae bub3 mutant strain, hits give high values; at 50.0 µM unless noted
Method in brief: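 In this screen, a yeast mutant lacking normal mitotic checkpoint function is challenged with compound. Relative growth versus vehicle gives the inhibition value.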

[6] = NCI Yeast Anticancer Drug Screen. Data for the mlh1 rad18 strain (AID 175); conditions: S. cerevisiae mlh1 rad18 strain growth inhibition, hits give high values; at 50.0 µM unless noted
Method in brief: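 Vehicle-treated cultures served as the reference for growth inhibition in a yeast strain carrying DNA damage repair alterations exposed to each compound.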

Measured: growth inhibition

O=Cc1c[nH]c2ccc(F)cc12
inactive: [1] 9.85% | [2] -19.4% | [3] 20.6% | [4] 14.3% | [5] 19.9% | [6] 23.4%

CCOc1ccc(OCC)c(NC=O)c1
inactive: [1] -9% | [2] -20.1% | [3] -6.75% | [4] 8.4% | [5] -11.8% | [6] 2.95%

Cc1ccc(Nc2nc(-c3ccc(-c4ccc([N+](=O)[O-])cc4)o3)cs2)cc1
inactive: [1] 20.5% | [2] 19.5% | [3] 31.8% | [4] 31.5% | [5] 28.7% | [6] 44%

CC(C)N1CCN(c2ccncc2S(=O)(=O)N2CCCC2)CC1
inactive: [1] 2.7% | [2] 4.8% | [3] -4.65% | [4] -33.9% | [5] 1.35% | [6] 8.4%

O=S(=O)(O)c1ccc2c(ccc3ccccc32)c1
inactive: [1] -18.4% and -3.8% | [2] -0.25% and -18.4% | [3] -2.9% and -14.2% | [4] -0.9% and 21.6% | [5] 1.35% and 28.1% | [6] 5.7% and -23.1%

COc1cc(C(=O)NNC(=O)c2ccc(Cl)c(Cl)c2)cc(OC)c1OC
inactive: [1] 24.4% | [2] 33.9% | [3] 20.5% | [4] 18.4% | [5] 33.3% | [6] 34.9%

COc1ccccc1-n1c(=O)c(N=Nc2ccc(C)cc2)c(O)n(-c2ccccc2C)c1=S
inactive: [1] -34.8% | [2] -10.5% | [3] -17.9% | [4] -44.1% | [5] 0% | [6] -37.5%

CN(Cc1ccccc1)c1cc(=O)n(C)c(=O)[nH]1
inactive: [1] 7.3% | [2] 15.8% | [3] 35.8% | [4] 14% | [5] 25.6% | [6] -6.8%

CC1=Nc2cc(Cl)c(Cl)cc2N(C)/C1=C/C1=C(Cl)C(=O)c2cc3c(Cl)ccc(Cl)c3cc2C1=O
inactive: [1] -0.05% | [2] 8.75% | [3] 13.1% | [4] 25.1% | [5] -1.4% | [6] 20.8%

Brc1ccc2c(ccc3c2nnc2ncnn23)c1
inactive: [1] 42.5% | [2] 22.4% | [3] 16.9% | [4] 10.7% | [5] -1.55% | [6] 42.2%

CCOc1ccccc1N=Nc1c(-c2ccccc2)nn(C(=O)CC(=O)Nc2cccc(Cl)c2)c1-c1ccccc1
inactive: [1] 12.6% | [2] -13.9% | [3] 40.9% | [4] 9.2% | [5] 26.2% | [6] 22.2%

Cc1nc(Nc2ccc(Cl)cc2)c2cnn(-c3ccc(Cl)cc3)c2n1
inactive: [1] -1.9% | [2] -2.25% | [3] -7.95% | [4] -41% | [5] -2.3% | [6] -5.05%

CC1(C)OCC(N)[C@@H](O)CO1 (some centres undefined)
inactive: [1] 5% | [2] 12.9% | [3] 13.3% | [4] -26.2% | [5] 3.5% | [6] -0.65%

O=C(CCC1OCCO1)Nc1cc([N+](=O)[O-])ccc1OCc1ccccc1
inactive: [1] -1.9% | [2] 4.5% | [3] 6.25% | [4] -8.2% | [5] -1.35% | [6] 7.6%

CN1CC2=C(NC(=S)NC2c2ccc(Cl)cc2)/C(=C/c2ccc(Cl)cc2)C1 (centres undefined)
inactive: [1] -7.95% | [2] 4.45% | [3] 7.45% | [4] 14.4% | [5] 29.2% | [6] 4.15%

N#CC(C(=O)CCC(=O)NCCc1ccccc1)c1nc2ccccc2s1 (centres undefined)
inactive: [1] -11.9% | [2] -6.05% | [3] -10.8% | [4] -10.1% | [5] 4.8% | [6] 4.55%

Cc1ccc(NC(=O)c2cccc(OP(=O)(O)Nc3ccc(C)cc3)c2)cc1
inactive: [1] -13.7% | [2] 2.7% | [3] 2.8% | [4] 17% | [5] -0.95% | [6] -17%

Cc1cnc2ccccc2n1 (tested in a mixture with another compound)
inactive: [1] -1.5% | [2] 4.35% | [3] -5.25% | [4] 8% | [5] -2.1% | [6] 24.8%

CN1c2ccccc2C2CCCCC21 (centres undefined)
inactive: [1] 11.6% | [2] 9.7% | [3] 2.15% | [4] -20.2% | [5] 22.8% | [6] 4.25%
